# Measured values taken from the supplement of paper PMC8728848.
# The entries come from a sample that favours the strongest signals as a whole.
# Key:
# Test in all cases: glycan array binding signal (z-score within array); higher = stronger binding
# Conditions in all cases: glycan notation: IUPAC condensed, linker removed
# Fuc(a1-2)Gal(b1-3)GalNAc = molecular target: Fuc(a1-2)Gal(b1-3)GalNAc
# Method in brief: (§1)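 Negative Z-scores can be read as non-binding. The Z-score is calculated within each array and then averaged across arrays of one protein sequence at different concentrations or buffers and across linkers. Arrays, 3228 in all, were curated from the Consortium for Functional Glycomics database and kept only where the protein sequence was available.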
# [1] = molecular target: Fuc(a1-2)Gal(b1-4)GlcNAc(b1-3)Gal(b1-4)GlcNAc
# Method in brief: as §1
# [2] = molecular target: Fuc(a1-2)[GalNAc(a1-3)]Gal
# Method in brief: as §1
# [3] = molecular target: Fuc(a1-2)[GalNAc(b1-3)]Gal
# Method in brief: as §1
# Gal(a1-3)Gal = molecular target: Gal(a1-3)Gal
# Method in brief: as §1
# Gal(a1-6)Glc = molecular target: Gal(a1-6)Glc
# Method in brief: as §1
# [4] = molecular target: Gal(b1-3)GalNAc(b1-4)Gal(b1-4)Glc
# Method in brief: as §1
# [5] = molecular target: Gal(b1-3)[Fuc(a1-4)]GlcNAc(b1-3)Gal(b1-4)GlcNAc
# Method in brief: as §1
# Gal(b1-4)Glc = molecular target: Gal(b1-4)Glc
# Method in brief: as §1
# [6] = molecular target: Gal(b1-4)GlcNAc(b1-6)Gal(b1-4)GlcNAc(b1-6)GalNAc
# Method in brief: as §1
# Gal3S(b1-3)GlcNAc = molecular target: Gal3S(b1-3)GlcNAc
# Method in brief: as §1
# Gal3S(b1-4)Glc6S = molecular target: Gal3S(b1-4)Glc6S
# Method in brief: as §1
# Gal3S6S(b1-4)GlcNAc6S = molecular target: Gal3S6S(b1-4)GlcNAc6S
# Method in brief: as §1
# [7] = molecular target: Man(a1-3)[Man(a1-6)]Man(a1-6)[Man(a1-3)]Man(b1-4)GlcNAc(b1-4)GlcNAc
# Method in brief: as §1
# [8] = molecular target: Neu5Ac(a2-3)Gal(b1-4)GlcNAc(b1-3)Gal(b1-4)GlcNAc(b1-3)Gal(b1-4)GlcNAc
# Method in brief: as §1
# [9] = molecular target: Neu5Gc(a2-3)Gal(b1-3)[Fuc(a1-4)]GlcNAc
# Method in brief: as §1
# [10] = molecular target: Neu5Gc(a2-3)Gal(b1-4)GlcNAc
# Method in brief: as §1
# [11] = molecular target: Fuc(a1-2)Gal(b1-3)GalNAc(a1-3)[Fuc(a1-2)]Gal(b1-4)Glc
# Method in brief: as §1
# [12] = molecular target: Fuc(a1-2)Gal(b1-3)GalNAc(b1-4)[Neu5Ac(a2-3)]Gal(b1-4)Glc
# Method in brief: as §1
# [13] = molecular target: Fuc(a1-2)Gal(b1-3)[Fuc(a1-4)]GlcNAc
# Method in brief: as §1
# [14] = molecular target: Fuc(a1-2)Gal(b1-3)[Fuc(a1-4)]GlcNAc(b1-3)[Gal(b1-4)GlcNAc(b1-6)]Gal(b1-4)Glc
# Method in brief: as §1
# [15] = molecular target: Fuc(a1-2)Gal(b1-4)[Fuc(a1-3)]GlcNAc(b1-2)Man(a1-3)[Fuc(a1-2)Gal(b1-4)[Fuc(a1-3)]GlcNAc(b1-2)Man(a1-6)]Man(b1-4)GlcNAc(b1-4)GlcNAc
# Method in brief: as §1
# [16] = molecular target: Fuc(a1-2)Gal(b1-4)[Fuc(a1-3)]GlcNAc(b1-3)Gal(b1-4)[Fuc(a1-3)]GlcNAc(b1-3)Gal(b1-4)[Fuc(a1-3)]GlcNAc
# Method in brief: as §1
# [17] = molecular target: Fuc(a1-2)[GalNAc(a1-3)]Gal(b1-4)GlcNAc
# Method in brief: as §1
# [18] = molecular target: Fuc(a1-3)[Gal(b1-4)]GlcNAc(b1-3)GalNAc
# Method in brief: as §1
# [19] = molecular target: Gal(a1-3)Gal(b1-3)[Fuc(a1-4)]GlcNAc(b1-2)Man(a1-3)[Gal(a1-3)Gal(b1-3)[Fuc(a1-4)]GlcNAc(b1-2)Man(a1-6)]Man(b1-4)GlcNAc(b1-4)GlcNAc
# Method in brief: as §1
# Gal(a1-3)Gal(b1-4)Glc = molecular target: Gal(a1-3)Gal(b1-4)Glc
# Method in brief: as §1
# [20] = molecular target: Gal(a1-3)Gal(b1-4)GlcNAc(b1-3)GalNAc
# Method in brief: as §1
# [21] = molecular target: Gal(a1-3)[Gal(a1-4)]Gal(b1-4)GlcNAc
# Method in brief: as §1
# Gal(a1-4)Gal(b1-4)GlcNAc = molecular target: Gal(a1-4)Gal(b1-4)GlcNAc
# Method in brief: as §1
# Gal(a1-4)GlcNAc = molecular target: Gal(a1-4)GlcNAc
# Method in brief: as §1
# [22] = molecular target: Gal(b1-3)GalNAc(a1-3)[Fuc(a1-2)]Gal(b1-4)Glc
# Method in brief: as §1
# Gal(b1-3)GlcNAc = molecular target: Gal(b1-3)GlcNAc
# Method in brief: as §1
# [23] = molecular target: Gal(b1-3)GlcNAc(b1-3)Gal(b1-4)GlcNAc
# Method in brief: as §1
# [24] = molecular target: Gal(b1-4)GlcNAc(b1-2)Man(a1-3)[Gal(b1-4)GlcNAc(b1-2)Man(a1-6)]Man(b1-4)GlcNAc(b1-4)GlcNAc
# Method in brief: as §1
# [25] = molecular target: Gal(b1-4)GlcNAc(b1-2)Man(a1-6)[GlcNAc(b1-2)Man(a1-3)]Man(b1-4)GlcNAc(b1-4)GlcNAc
# Method in brief: as §1
# GalNAc(a1-3)Gal = molecular target: GalNAc(a1-3)Gal
# Method in brief: as §1
# GalNAc(b1-3)GalNAc = molecular target: GalNAc(b1-3)GalNAc
# Method in brief: as §1
# GalNAc(b1-4)GlcNAc = molecular target: GalNAc(b1-4)GlcNAc
# Method in brief: as §1
# [26] = molecular target: GlcNAc(a1-4)Gal(b1-3)GlcNAc
# Method in brief: as §1
# [27] = molecular target: GlcNAc(b1-2)Gal(b1-3)GalNAc
# Method in brief: as §1
# [28] = molecular target: GlcNAc(b1-2)Man(a1-3)[GlcNAc(b1-2)Man(a1-6)]Man(b1-4)GlcNAc(b1-4)GlcNAc
# Method in brief: as §1
# Kdn(a2-3)Gal(b1-3)GlcNAc = molecular target: Kdn(a2-3)Gal(b1-3)GlcNAc
# Method in brief: as §1
# [29] = molecular target: Kdn(a2-3)Gal(b1-4)[Fuc(a1-3)]GlcNAc
# Method in brief: as §1
# Kdn(a2-6)Gal(b1-4)GlcNAc = molecular target: Kdn(a2-6)Gal(b1-4)GlcNAc
# Method in brief: as §1
# [30] = molecular target: Man(a1-2)Man(a1-2)Man(a1-6)[Man(a1-3)]Man
# Method in brief: as §1
# Man(a1-2)Man(a1-3)Man = molecular target: Man(a1-2)Man(a1-3)Man
# Method in brief: as §1
# Man(a1-3)[Man(a1-6)]Man = molecular target: Man(a1-3)[Man(a1-6)]Man
# Method in brief: as §1
# [31] = molecular target: Man(a1-3)[Man(a1-6)]Man(a1-6)[Man(a1-3)]Man
# Method in brief: as §1
# [32] = molecular target: Neu5Ac(a2-3)Gal(b1-4)[Fuc(a1-3)]GlcNAc(b1-3)GalNAc
# Method in brief: as §1
# Neu5Ac(a2-6)Gal = molecular target: Neu5Ac(a2-6)Gal
# Method in brief: as §1
# [33] = molecular target: Neu5Ac(a2-6)Gal(b1-4)GlcNAc(b1-3)GalNAc
# Method in brief: as §1
# Neu5Ac(a2-6)GalNAc = molecular target: Neu5Ac(a2-6)GalNAc
# Method in brief: as §1
# [34] = molecular target: Neu5Ac(a2-6)GlcNAc(b1-4)GlcNAc
# Method in brief: as §1
# Neu5Ac(a2-8)Neu5Ac = molecular target: Neu5Ac(a2-8)Neu5Ac
# Method in brief: as §1
# [35] = molecular target: Neu5Ac(a2-8)Neu5Ac(a2-3)[GalNAc(b1-4)]Gal(b1-4)Glc
# Method in brief: as §1
binder,measurement,setting,value
LKITALY (Gibberella zeae) (protein) MGNFHESSNNIWLEDGHILHAECGNGEGDYVESTLDLDYYIGNDDGSFSWGGENFSGSASNITLDIEGDDNIPVLRAELNPMDGDPVEANVNLSERIGNDCGTLIFLA,glycan array binding signal (z-score),Fuc(a1-2)Gal(b1-3)GalNAc,-0.361
same,glycan array binding signal (z-score),[1],-0.364
same,glycan array binding signal (z-score),[2],-0.347
same,glycan array binding signal (z-score),[3],-0.36
same,glycan array binding signal (z-score),Gal(a1-3)Gal,-0.354
same,glycan array binding signal (z-score),Gal(a1-6)Glc,-0.352
same,glycan array binding signal (z-score),[4],-0.358
same,glycan array binding signal (z-score),[5],-0.337
same,glycan array binding signal (z-score),Gal(b1-4)Glc,-0.357
same,glycan array binding signal (z-score),[6],-0.342
same,glycan array binding signal (z-score),Gal3S(b1-3)GlcNAc,4.13
same,glycan array binding signal (z-score),Gal3S(b1-4)Glc6S,2.82
same,glycan array binding signal (z-score),Gal3S6S(b1-4)GlcNAc6S,3.55
same,glycan array binding signal (z-score),[7],-0.347
same,glycan array binding signal (z-score),[8],3.85
same,glycan array binding signal (z-score),[9],-0.358
same,glycan array binding signal (z-score),[10],3.69
"AcfC (Vibrio cholerae), Q57410 (protein) MKSKNRFLLISLLSFSTSVFADVNLYGPGGPHVPLIKVAESFEKSQSKRVNITFGPQATWNDKAKKNADILFGASEHSALAIAEGHSERFSKFNIHPVFMREAIILVKKGNPKNIKGMADLLKPGIGIVVNDGAGVSNTSGTAVWEDSVGRMKNVEKLQAFRSNIHVFAPNSGSARKAFVDGEDIDAWITWVDWAIANPTIGDMVRMEDEYRIYRDFNVVLAKNPSSEAIDFFDYLTKSKDAEAIFQHYGWFK",glycan array binding signal (z-score),Fuc(a1-2)Gal(b1-3)GalNAc,0.244
same,glycan array binding signal (z-score),[11],-1.2
same,glycan array binding signal (z-score),[12],-0.09
same,glycan array binding signal (z-score),[13],3.03
same,glycan array binding signal (z-score),[14],1.12
same,glycan array binding signal (z-score),[15],3.03
same,glycan array binding signal (z-score),[16],2.22
same,glycan array binding signal (z-score),[17],-0.063
same,glycan array binding signal (z-score),[18],1.43
same,glycan array binding signal (z-score),[19],4.58
same,glycan array binding signal (z-score),Gal(a1-3)Gal(b1-4)Glc,-0.864
same,glycan array binding signal (z-score),[20],-0.809
same,glycan array binding signal (z-score),[21],-0.149
same,glycan array binding signal (z-score),Gal(a1-4)Gal(b1-4)GlcNAc,0.091
same,glycan array binding signal (z-score),Gal(a1-4)GlcNAc,0.322
same,glycan array binding signal (z-score),[22],0.135
same,glycan array binding signal (z-score),Gal(b1-3)GlcNAc,0.247
same,glycan array binding signal (z-score),[23],-0.979
same,glycan array binding signal (z-score),[24],3
same,glycan array binding signal (z-score),[25],0.212
same,glycan array binding signal (z-score),Gal3S(b1-4)Glc6S,0.515
same,glycan array binding signal (z-score),GalNAc(a1-3)Gal,0.334
same,glycan array binding signal (z-score),GalNAc(b1-3)GalNAc,0.05
same,glycan array binding signal (z-score),GalNAc(b1-4)GlcNAc,0.088
same,glycan array binding signal (z-score),[26],0.098
same,glycan array binding signal (z-score),[27],-0.601
same,glycan array binding signal (z-score),[28],0.375
same,glycan array binding signal (z-score),Kdn(a2-3)Gal(b1-3)GlcNAc,0.128
same,glycan array binding signal (z-score),[29],-0.465
same,glycan array binding signal (z-score),Kdn(a2-6)Gal(b1-4)GlcNAc,-0.748
same,glycan array binding signal (z-score),[30],-0.753
same,glycan array binding signal (z-score),Man(a1-2)Man(a1-3)Man,-0.096
same,glycan array binding signal (z-score),Man(a1-3)[Man(a1-6)]Man,-0.136
same,glycan array binding signal (z-score),[31],0.134
same,glycan array binding signal (z-score),[32],6.97
same,glycan array binding signal (z-score),Neu5Ac(a2-6)Gal,2.2
same,glycan array binding signal (z-score),[33],-0.94
same,glycan array binding signal (z-score),Neu5Ac(a2-6)GalNAc,-1.62
same,glycan array binding signal (z-score),[34],-0.781
same,glycan array binding signal (z-score),Neu5Ac(a2-8)Neu5Ac,0.214
same,glycan array binding signal (z-score),[35],-0.835
